Measurements: PubChem BioAssay (Tox21)
Results filed as inconclusive are left out. Activity calls are given as the source filed them. Unless noted, calls follow the shape of the dose curve; as a rule, active = well fitted curve in the direction sought with a large enough effect in the repeat runs; inconclusive = weak or mixed curves; inactive = no such curve, though single readings can be large; an effect the other way counts as inactive or inconclusive.

Experiments:
[1] = qHTS RealTime-Glo MT Cell Viability Assay in HepG2 cells - 32 hour (AID 1224877); also: nearly all actives have a fitted effect of over 55% in size
Summary of the method: (§1)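 Cells + NanoLuc/prosubstrate dispensed (600 cells/well) → 5 h at 37 C/5% CO2 → compounds in DMSO transferred → 40 h incubation at 37 C, luminescence read at 0, 8, 16, 24, 32, 40 h.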

[2] = A CellTox Green Cytotoxicity Assay to monitor cytotoxicity in HepG2 cells - 24 hour (AID 1224878); also: nearly all actives have a fitted effect of over 45% in size; also: potency is read from the fitted curve at half-maximal effect
Summary of the method: (§2)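 Fluorescent DNA-binding dye, 600 HepG2 cells/well, 5 h preincubation then compound in DMSO; same plates read at 0–40 h, 37 C.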

[3] = A CellTox Green Cytotoxicity Assay to monitor cytotoxicity in HepG2 cells - 40 hour (AID 1224879); also: nearly all actives have a fitted effect of over 40% in size; also: potency is read from the fitted curve at half-maximal effect
Summary of the method: as §2

[4] = A CellTox Green Cytotoxicity Assay to monitor cytotoxicity in HEK293 cells - 32 hour (AID 1224881); also: nearly all actives have a fitted effect of over 40% in size
Summary of the method: (§3)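 Homogeneous no-lysis format: HEK293 cell suspension mixed with CellTox Green reagent, seeded, incubated 5 h at 37 C/5% CO2, then dosed by pintool with compound in DMSO.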

[5] = A CellTox Green Cytotoxicity Assay to monitor cytotoxicity in HepG2 cells - 32 hour (AID 1224883); also: nearly all actives have a fitted effect of over 50% in size; also: potency is read from the fitted curve at half-maximal effect
Summary of the method: as §2

[6] = A CellTox Green Cytotoxicity Assay to monitor cytotoxicity in HEK293 cells - 8 hour (AID 1224884); also: nearly all actives have a fitted effect of over 35% in size
Summary of the method: as §3

[7] = qHTS RealTime-Glo MT Cell Viability Assay in HepG2 cells - 16 hour (AID 1224885); also: nearly all actives have a fitted effect of over 50% in size
Summary of the method: as §1

[8] = qHTS RealTime-Glo MT Cell Viability Assay in HEK293 cells - 24 hour (AID 1224886); also: top concentration of the series differs between compounds; nearly all actives have a fitted effect of over 50% in size
Summary of the method: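 Tox21 10K qHTS, HEK293, 600 cells/well, RealTime-Glo reagent co-dispensed with cells; 5 h preincubation, compound by pintool, 37 C, luminescence at 0–40 h.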

[9] = qHTS RealTime-Glo MT Cell Viability Assay in HEK293 cells - 8 hour (AID 1224887); also: top concentration of the series differs between compounds; nearly all actives have a fitted effect of over 50% in size
Summary of the method: (§4)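 Measured as luminescence from the same continuously cultured HEK293 wells at successive time points (0, 8, 16, 24, 32, 40 h) after compound addition. Reagent present from seeding; dosing at 5 h; incubation 37 C.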

[10] = A CellTox Green Cytotoxicity Assay to monitor cytotoxicity in HEK293 cells - 16 hour (AID 1224888); also: nearly all actives have a fitted effect of over 35% in size
Summary of the method: as §3

[11] = qHTS RealTime-Glo MT Cell Viability Assay in HepG2 cells - 0 hour (AID 1224889); also: nearly all actives have a fitted effect of over 50% in size
Summary of the method: as §1

[12] = A CellTox Green Cytotoxicity Assay to monitor cytotoxicity in HepG2 cells - 8 hour (AID 1224890); also: nearly all actives have a fitted effect of over 45% in size; also: potency is read from the fitted curve at half-maximal effect
Summary of the method: as §2

[13] = qHTS assay to identify small molecule antagonists of the estrogen receptor alpha (ER-alpha) signaling pathway using the BG1 cell line in the presence of 0.1 nM 17-beta-estradiol - cell viability counter screen (AID 1259241); also: nearly all actives have a fitted effect of over 40% in size; also: potency is read from the fitted curve at half-maximal effect
Summary of the method: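 Live-cell protease activity (CellTiter-Fluor fluorescence, 30 min) was read in the same wells after VM7Luc4E2 cells had been exposed to compounds with 0.1 nM 17beta-estradiol for 22 hr at 37C.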

[14] = qHTS assay to identify small molecule antagonists of the androgen receptor (AR) signaling pathway using the MDA cell line in the presence of 0.5 nM R1881 - cell viability counter screen (AID 1259242); also: nearly all actives have a fitted effect of over 45% in size; also: potency is read from the fitted curve at half-maximal effect
Summary of the method: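 Human breast carcinoma MDA-kb2 cells, cultured without CO2, receive compounds alongside 0.5 nM (final) R1881 agonist. After 16 hr at 37C, viability is taken as live-cell protease signal.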

[15] = target: Estrogen receptor (Homo sapiens) (UniProt P03372); experiment: qHTS assay to identify small molecule antagonists of the estrogen receptor alpha (ER-alpha) signaling pathway using the BG1 cell line in the presence of 0.1 nM 17-beta-estradiol (AID 1259244); also: nearly all actives have a fitted effect of over 50% in size
Chain of Estrogen receptor (Homo sapiens) (P03372 whole entry, looked up): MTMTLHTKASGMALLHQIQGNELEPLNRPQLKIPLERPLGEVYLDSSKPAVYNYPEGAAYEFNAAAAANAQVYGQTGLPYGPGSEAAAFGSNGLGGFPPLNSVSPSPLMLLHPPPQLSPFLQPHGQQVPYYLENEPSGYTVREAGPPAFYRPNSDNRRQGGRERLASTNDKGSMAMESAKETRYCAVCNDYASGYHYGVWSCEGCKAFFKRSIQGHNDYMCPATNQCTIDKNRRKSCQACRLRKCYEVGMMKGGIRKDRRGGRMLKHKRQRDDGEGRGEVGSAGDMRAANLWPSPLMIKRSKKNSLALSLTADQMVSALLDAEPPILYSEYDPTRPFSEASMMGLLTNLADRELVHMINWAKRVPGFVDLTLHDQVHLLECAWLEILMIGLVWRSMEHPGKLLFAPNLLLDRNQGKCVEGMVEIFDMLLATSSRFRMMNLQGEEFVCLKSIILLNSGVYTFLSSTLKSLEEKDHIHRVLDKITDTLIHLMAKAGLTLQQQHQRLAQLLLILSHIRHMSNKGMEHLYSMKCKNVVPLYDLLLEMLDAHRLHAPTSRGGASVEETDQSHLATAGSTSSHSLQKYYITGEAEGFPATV
Summary of the method: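 Seeding of stripped-serum-adapted VM7Luc4E2 cells, 24 h attachment, compound transfer, then 0.1 nM final 17beta-estradiol; after 22 h incubation, ONE-Glo reagent and luminescence reading.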

[16] = qHTS assay to identify small molecule HDAC inhibitors - cell viability counter screen (AID 1259365)
Summary of the method: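 HCT-116 (wild type), 1,500 cells/well, overnight 37C/5% CO2; compound in DMSO 2hr; CellTiter-Glo 30min RT; luminescence read.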

[17] = A CellTox Green Cytotoxicity Assay to monitor cytotoxicity in HepG2 cells - 0 hour (AID 1224882); also: nearly all actives have a fitted effect of over 35% in size
Summary of the method: as §2

[18] = qHTS assay to identify small molecule HDAC inhibitors (AID 1259364);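 also: wild-type HCT-116 cells with endogenous class I/II HDAC activity; top concentration of the series differs between compounds; nearly all actives have a fitted effect of over 45% in size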
Summary of the method: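 After a 2 hr compound incubation (37C, 5% CO2), HCT-116 cells seeded at 1,500/well the day before received HDAC-Glo reagent; signal read as luminescence after 30 min at room temperature.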

[19] = qHTS assay to identify small molecule phospholipidosis (PLD) inducers (AID 1259344; active = well fitted curve in the direction sought with a large enough effect; an effect the other way counts as inactive or inconclusive)
Summary of the method: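 Cells (HepG2, 900 per well) attach for 4 h, receive LipidTOX Red and compound together, incubate 24 h at 37 C, are fixed 30 min with paraformaldehyde/Hoechst, then imaged at one site per well.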

[20] = qHTS RealTime-Glo MT Cell Viability Assay in HEK293 cells - 0 hour (AID 1224880)
Summary of the method: as §4
% is scaled to controls: 0 for no effect and ±100 for the full control effect.

CC(C)(c1ccc(Oc2ccc3c(c2)C(=O)OC3=O)cc1)c1ccc(Oc2ccc3c(c2)C(=O)OC3=O)cc1
inactive: outcome [1] | Potency [2] | Potency [3] | Potency [4] | Potency [5] | Potency [6] | outcome [7] | Potency [8] | Potency [9] | Potency [10] | Potency [11] | Potency [12] | Potency [13] | Potency [14] | Potency [15] | outcome [16]

COc1ccc(N=Nc2cc(C)c(N=Nc3ccc(S(=O)(=O)O)cc3)cc2OC)cc1
inactive: outcome [1] | Potency [2] | Potency [3] | Potency [4] | Potency [5] | Potency [6] | outcome [7] | Potency [8] | Potency [9] | Potency [10] | Potency [12] | outcome [16]
active: Potency [13] 68.6 µM | Potency [14] 48.6 µM

CO[Si](CCCCl)(OC)OC
inactive: outcome [1] | Potency [2] | Potency [3] | Potency [17] | Potency [5] | Potency [6] | outcome [7] | Potency [8] | Potency [10] | Potency [11] | Potency [12] | Potency [13] | Potency [14] | Potency [15] | Potency [18] | outcome [16]

O=C(O)Cc1cccc(-c2cc(CCCCCCc3ccc(O[C@H]4O[C@H](CO)[C@@H](O)[C@H](O)[C@@H]4O)c(-c4cccc(CC(=O)O)c4)c3)ccc2O[C@H]2O[C@H](CO)[C@@H](O)[C@H](O)[C@@H]2O)c1
inactive: activity change, negative = cytotoxic [1] -9.69% [at 0.29 µM] | cytotoxicity [2] 15.2% [at 0.29 µM] | cytotoxicity increase [3] 20% [at 0.29 µM] | cytotoxicity increase [4] -14.2% [at 0.29 µM] | cytotoxicity increase [6] -1.66% [at 0.29 µM] | activity change, negative = cytotoxic [7] 17.8% [at 0.29 µM] | activity change, negative = cytotoxicity [8] -1.38% [at 0.29 µM] | activity change, negative = cytotoxicity [9] 11.8% [at 0.29 µM] | activity change [10] -7.34% [at 0.29 µM, active compounds read high] | cytotoxicity increase [12] 23.5% [at 0.29 µM] | activity change, negative = cytotoxicity [13] -0.713% [at 0.349 µM] | viability change, negative = cytotoxic [14] -0.767% [at 0.349 µM] | outcome [19] | activity change, negative = cytotoxicity [16] -0.936% [at 0.349 µM]

CC(C)COC(=O)/C=C/c1ccccc1
inactive: outcome [1] | outcome [20] | Potency [17] | Potency [6] | outcome [7] | Potency [8] | Potency [9] | Potency [10] | Potency [11] | Potency [12] | Potency [13] | Potency [14] | Potency [15] | Potency [18] | outcome [16]

CCOC(=O)C(C)(C)C
inactive: outcome [1] | Potency [2] | Potency [3] | Potency [4] | Potency [17] | Potency [5] | outcome [7] | Potency [9] | Potency [10] | Potency [12] | Potency [13] | Potency [14] | Potency [15] | Potency [18] | outcome [16]

CC(=O)N1CCN(c2ccc(O)cc2)CC1
inactive: outcome [1] | Potency [2] | Potency [3] | Potency [4] | Potency [17] | Potency [5] | outcome [7] | Potency [8] | Potency [9] | Potency [10] | Potency [12] | Potency [13] | Potency [14] | Potency [15] | Potency [18] | outcome [16]

O=C(O)/C=C/c1ccccc1
inactive: outcome [1] | Potency [2] | Potency [3] | Potency [4] | Potency [6] | outcome [7] | Potency [8] | Potency [9] | Potency [10] | Potency [11] | Potency [12] | Potency [13] | Potency [14] | Potency [15] | outcome [19] | Potency [18] | outcome [16]

Cc1ccc2c(c1)c1c3n2CCNC3CCC1 (stereo unspecified)
inactive: outcome [1] | Potency [2] | Potency [3] | Potency [4] | Potency [17] | Potency [6] | outcome [7] | Potency [8] | Potency [9] | Potency [10] | Potency [12] | Potency [13] | Potency [14] | Potency [18] | outcome [16]

NS(=O)(=O)c1cc2c(cc1Cl)NC(CC1CCCC1)NS2(=O)=O (stereo unspecified)
inactive: outcome [1] | Potency [3] | outcome [20] | Potency [4] | Potency [6] | outcome [7] | Potency [8] | Potency [9] | Potency [10] | Potency [11] | Potency [13] | Potency [14] | outcome [19] | Potency [18] | outcome [16]

CCCO
inactive: outcome [1] | outcome [20] | Potency [4] | Potency [17] | Potency [6] | outcome [7] | Potency [8] | Potency [9] | Potency [10] | Potency [11] | Potency [12] | Potency [13] | Potency [14] | Potency [15] | Potency [18] | outcome [16]

O=S(=O)(O)c1cc(O)ccc1O
inactive: outcome [1] | outcome [20] | Potency [17] | Potency [6] | outcome [7] | Potency [8] | Potency [9] | Potency [10] | Potency [11] | Potency [12] | outcome [16]

CCCCC(C)C(=O)O (stereo unspecified)
inactive: outcome [20] | Potency [6] | outcome [7] | Potency [8] | Potency [9] | Potency [10] | Potency [13] | Potency [14] | Potency [18] | outcome [16]

Cc1cccc(C(=O)O)c1[N+](=O)[O-]
inactive: outcome [1] | Potency [2] | Potency [3] | Potency [4] | Potency [17] | Potency [6] | outcome [7] | Potency [8] | Potency [9] | Potency [10] | Potency [11] | Potency [12] | Potency [13] | Potency [14] | Potency [15] | outcome [16]

Nc1nc(=O)n([C@@H]2O[C@H](CO)[C@@H](O)[C@@H]2F)cc1I
inactive: outcome [1] | Potency [2] | Potency [3] | Potency [4] | Potency [17] | Potency [5] | outcome [7] | Potency [9] | Potency [10] | Potency [11] | Potency [12] | Potency [13] | Potency [14] | Potency [15] | Potency [18] | outcome [16]

CCCCCN(CCCOC)C(=O)C(CCC(=O)O)NC(=O)c1ccc(Cl)c(Cl)c1 (stereo unspecified)
inactive: outcome [1] | outcome [20] | Potency [4] | Potency [6] | outcome [7] | Potency [8] | Potency [9] | Potency [10] | Potency [11] | Potency [13] | Potency [14] | Potency [15] | Potency [18] | outcome [16]

CCC(O)C(C)(C)C (stereo unspecified)
inactive: outcome [1] | Potency [2] | Potency [3] | Potency [17] | Potency [5] | Potency [6] | outcome [7] | Potency [8] | Potency [9] | Potency [11] | Potency [12] | Potency [13] | Potency [14] | Potency [15] | outcome [16]

C/C=C(\C)C(=O)OCC/C=C\CC
inactive: outcome [1] | Potency [2] | Potency [3] | Potency [4] | Potency [17] | Potency [5] | outcome [7] | Potency [9] | Potency [10] | Potency [12] | Potency [13] | Potency [14] | Potency [18] | outcome [16]

CC(C)c1ccccc1O
inactive: outcome [1] | Potency [2] | Potency [3] | Potency [17] | Potency [5] | Potency [6] | outcome [7] | Potency [8] | Potency [9] | Potency [10] | Potency [11] | Potency [12] | Potency [13] | Potency [14] | Potency [18] | outcome [16]

CCNC(=O)NCCCOc1cccc(CN2CCCCC2)c1
active: Potency [3] 26.8 µM
inactive: outcome [1] | outcome [20] | Potency [4] | Potency [17] | Potency [6] | outcome [7] | Potency [8] | Potency [9] | Potency [10] | Potency [12] | Potency [13] | Potency [14] | Potency [15] | outcome [19] | Potency [18] | outcome [16]

CCCCCCCCCCCCCCCC(=O)NCCO
inactive: outcome [1] | Potency [4] | Potency [6] | outcome [7] | Potency [8] | Potency [9] | Potency [10] | Potency [14] | outcome [19] | Potency [18] | outcome [16]
active: Potency [2] 8.49 µM | Potency [3] 8.49 µM | Potency [5] 9.52 µM | Potency [12] 6.01 µM

C=C(C)C(=O)OC1CC(C)CC(C)(C)C1 (stereo unspecified)
inactive: outcome [1] | Potency [2] | outcome [20] | Potency [4] | outcome [7] | Potency [9] | Potency [10] | Potency [11] | Potency [12] | Potency [13] | Potency [14] | Potency [18] | outcome [16]
